Laboratory results reported in PubChem BioAssay AID489017 (The Scripps Research Institute Molecular Screening Center, 2010).
A number with no mark means an inactive call. The rule behind the calls is not given here.

Tested on: Rolipram
Assay: off-target binding and CYP450 inhibition panel, profiling panel, selectivity assay for S1P4 antagonist project, biochemical, Ricerca HitProfilingScreen (AID 489017)
Conditions: Ricerca receptor/enzyme binding panel plus CYP450, at 10 µM, active compounds read high

Compound: CCc1cccc(CC)c1NC(=O)c1ccc(-c2cc(Cl)ccc2Cl)o1
- inhibition: -2%
